Screening results: PubChem, National Center for Advancing Translational Sciences (NCATS)
Hits are enriched below; roughly 5.6% of the tested compounds scored in any of these assays.
RORg inh: inhibitors of mouse ROR gamma transcriptional activity; Drosophila S2 Gal4-RORgamma UAS-luciferase reporter, 20 h; P51450; 310,000 tested, 5.4% active; AID 2551; Potency, µM (series often up to 53.6 µM), usual class: inhibitors; further: nearly all actives have a fitted effect of over 60% in size
Target sequence (P51450 whole entry, looked up, the tested form may be a part): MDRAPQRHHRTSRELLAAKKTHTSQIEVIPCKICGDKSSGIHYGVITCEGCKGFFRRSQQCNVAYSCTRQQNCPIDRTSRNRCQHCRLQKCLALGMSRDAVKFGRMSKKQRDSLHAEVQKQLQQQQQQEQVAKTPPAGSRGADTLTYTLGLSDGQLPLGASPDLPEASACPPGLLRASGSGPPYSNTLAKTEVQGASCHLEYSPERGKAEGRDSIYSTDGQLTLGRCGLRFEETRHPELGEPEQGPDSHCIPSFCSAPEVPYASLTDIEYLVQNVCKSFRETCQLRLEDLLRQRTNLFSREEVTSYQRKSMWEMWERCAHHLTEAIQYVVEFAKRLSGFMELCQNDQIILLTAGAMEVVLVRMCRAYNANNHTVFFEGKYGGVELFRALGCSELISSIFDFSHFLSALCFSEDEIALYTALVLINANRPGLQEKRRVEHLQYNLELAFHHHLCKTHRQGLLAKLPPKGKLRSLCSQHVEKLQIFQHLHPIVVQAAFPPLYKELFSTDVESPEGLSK
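Luminescence from a UAS-regulated Photinus luciferase reporter in stably transfected Drosophila Schneider cells is measured; decreased signal marks ROR gamma inhibition. Fusion expression is induced by 700 uM copper sulfate for 20 hr.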
Gal4-VP16 FLuc: inhibits Gal4-VP16 luciferase reporter, ROR gamma counter-screen. Drosophila S2 Gal4-VP16 UAS-luciferase, luminescence, 20 h. Potency, µM (doses to about 53.6 µM), actives largely listed as inhibitors. 310,000 tested, 3.5% active;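 further: Gal4-VP16 expression switched on by copper sulfate through the metallothionein promoter; nearly all actives have a fitted effect of over 50% in size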
CtBP-E1A inh: inhibitors of CtBP/E1A interaction; AlphaScreen GST-E1A/His-CtBP binding, 1536-well; active compounds read low; activity change, % (test concentration not listed); 340,000 tested, 0.49% active; in the data active means activity change below about -65%; inconclusive means mostly about -30% to -63%
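Protein mix (5X: 125 nM each GST-E1A, His-CtBP) was incubated with pinned compound 2 h at 37 deg C in dark, in 50 mM Tris pH 8.0 buffer with 300 mM NaCl. Glutathione donor and nickel acceptor beads followed; AlphaScreen signal read after 1 h.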
Six1-Eya2 inh: Six1/Eya2 interaction inhibition | AlphaScreen GST-Six1/His-Eya2 binding, biochemical; active compounds read low | activity change, % (no concentration beside the values) | Q15475+O00167 | 360,000 tested, 0.56% active | AID 651725; in the data active means activity change below about -65%; inconclusive means mostly about -30% to -63%
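Homogeneous AlphaScreen proximity assay pairing GST-Six1 with His-tagged Eya2 (added as 5X mix: 250 nM and 500 nM) in 50 mM Tris pH 8.0, 300 mM NaCl, 1 mM TCEP. Glutathione donor and nickel acceptor beads; 1 h, 37 °C, dark.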
PKM2 act: PKM2 (human) enzyme activation; P14618; purified PKM2, Kinase-Glo ATP luminescence, activation; response scale: 0% is enzyme alone, no compound; Potency, µM (titrated, usually from 57.5 µM), actives largely listed as activators; 260,000 tested, 0.34% active; further: nearly all actives have a fitted effect of over 55% in size
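Purified hPK-M2 (>95% pure) converted ADP (0.1 mM final) to ATP with 0.5 mM PEP in 50 mM imidazole pH7.2, KCl, MgCl2, Tween 20, BSA; 1 h at room temperature. ATP detected by Kinase-Glo luminescence.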
Of the large screens only hits and unclear results are named; the others gave an inactive call. Unless noted, the call rests on the fitted dose curve; in most records, active means well fitted curve in the direction sought with a large enough effect; inconclusive means small, poorly fitted or top-dose-only effect, or another doubt; inactive means no such curve, though single readings can be large; an effect the other way counts as inactive or inconclusive.

CN1/C(=C\C=N\NC(=O)c2ccc(O)cc2)C(C)(C)c2ccccc21	RORg inh 4.5µM, Gal4-VP16 FLuc 2.5µM
Cc1ccccc1NC(=O)C(=O)NC(C)CCc1ccccc1 (stereo not drawn)	none
Cc1c(CCOC(=O)CC23CC4CC(CC(C4)C2)C3)sc[n+]1CC(=O)c1ccccc1	RORg inh inconclusive, Gal4-VP16 FLuc 4.5µM
CCOc1ccc(S(=O)(=O)NCc2ccncc2)cc1	none
CSc1nc(-c2ccccc2)nc(NC(=O)c2ccccc2)c1C(C)=O	none
CCn1c(C)nc2cc(C(=O)N/N=C/c3ccccc3C)ccc21	RORg inh inconclusive, Gal4-VP16 FLuc inconclusive
CCC1(C)Cc2nc3[nH]c(=S)n(-c4ccccc4C)c(=O)c3cc2CO1 (stereo not drawn)	RORg inh 6.3µM, Gal4-VP16 FLuc 10µM
C[C@H]1/C=C\CC(=O)OC[C@H](C)C(=O)N2CCC[C@@H]2C(=O)OC1	none (no result: CtBP-E1A inh, Six1-Eya2 inh, PKM2 act)
COc1ccc(/C=C2\Oc3cc(OCC(=O)N4CCC[C@H]4CO)ccc3C2=O)c(OC)c1	none
O=C(Oc1ccc(Cl)c2cccnc12)c1cccnc1	RORg inh 0.891µM, Gal4-VP16 FLuc 1µM, CtBP-E1A inh -82.1, Six1-Eya2 inh -92.6
COc1cc(/C=N/NC(=O)c2cc(-c3cccn3C)n[nH]2)cc(OC)c1OC	RORg inh inconclusive, CtBP-E1A inh -75, Six1-Eya2 inh -67
NS(=O)(=O)c1ccc(CCNC(=O)c2cc(-c3ccc(Br)cc3)nc3ccccc23)cc1	RORg inh 3.5µM, Gal4-VP16 FLuc inconclusive (no result: CtBP-E1A inh)
O=C1N/C(=N\N=C\c2cccs2)SC1Cc1ccc(Cl)cc1 (stereo not drawn)	RORg inh 1.12µM, Gal4-VP16 FLuc 0.631µM
CCOC(=O)CNC(=O)CSc1nc(C(C)C)nc2c1cnn2-c1ccccc1	none (no result: RORg inh, Gal4-VP16 FLuc, PKM2 act)
O=C(CC12CC3CC(CC(C3)C1)C2)NC(=S)N1CCCCC1	RORg inh 4.5µM, Gal4-VP16 FLuc 3.5µM
Cc1ccc(C(=O)NNC(=O)COc2ccc(Cl)cc2C)o1	none (no result: RORg inh, Gal4-VP16 FLuc, PKM2 act)
Cc1csc(NC(=O)CSc2nccn2C)n1	none
CCNC(=S)NNC(=O)c1cc(-c2cccc(OC)c2)nc2ccccc12	RORg inh 2.2µM, Gal4-VP16 FLuc 13µM
CCOC(=O)c1ccc(N2C(=O)CC(Sc3ncccn3)C2=O)cc1 (stereo not drawn)	RORg inh inconclusive, Gal4-VP16 FLuc inconclusive (no result: CtBP-E1A inh)
COc1cccc(/C=N/NC(=O)C(=O)NCc2ccco2)c1O	RORg inh 4µM, Gal4-VP16 FLuc 6.3µM, CtBP-E1A inh -97, Six1-Eya2 inh -89
CC(C)(C)N1C(=O)[C@H]2[C@H]3[C@H](O)[C@H](O)C/C(=N/OC[C@@H](O)COCc4ccco4)[C@@H]3CC[C@@H]2C1=O	none (no result: CtBP-E1A inh, Six1-Eya2 inh, PKM2 act)
COc1ccc(NC(=O)CSc2nnc(COc3ccccc3)n2Cc2ccco2)cc1OC	Gal4-VP16 FLuc 11µM
CC(=O)Nc1ncc([N+](=O)[O-])s1	none (no result: CtBP-E1A inh, Six1-Eya2 inh, PKM2 act)
CC(Sc1nc2sc3c(c2c(=O)n1-c1ccccc1)CCCC3)C(=O)O (stereo not drawn)	none
COc1ccc(C(=O)Nc2nncs2)cc1S(=O)(=O)N1CCOCC1	none
O=C(NNC(=O)c1ccccc1C(=O)O)c1ccc(-c2ccccc2)cc1	RORg inh 14µM (no result: CtBP-E1A inh, Six1-Eya2 inh)
O=C(N/N=C/c1ccc(Br)cc1)c1ccc(NC(=O)c2ccccc2)cc1	none (no result: RORg inh, Gal4-VP16 FLuc, PKM2 act)
S=C(Nc1ccccc1)N1CCC(Cc2ccccc2)CC1	RORg inh 6.31µM, Gal4-VP16 FLuc 6.31µM
CCOC(=O)c1cnc(-n2nc(C)cc2C)nc1Oc1ccc(C(=O)OC)cc1	none
O=C1N/C(=N/S(=O)(=O)Cc2ccccc2)S/C1=C/c1ccc2c(c1)OCO2	none
COc1ccc(-c2nnc(NC(=O)C3CC3)o2)cc1	RORg inh 5µM, Gal4-VP16 FLuc 10µM
C=CCC(CC=C)(NC(=O)c1ccccc1C)c1ccccc1	none
O=C(c1ccco1)N1CCN(C(=O)c2cc(-c3ccccn3)nc3ccccc23)CC1	RORg inh inconclusive, PKM2 act 20µM
COc1cccc(CNC(=O)[C@@H]2CCCN2C(=O)[C@@H]2CCCN2)c1	none (no result: RORg inh, Gal4-VP16 FLuc, PKM2 act)
O=C(CSc1cccc2cccnc12)N/N=C/c1ccc(F)cc1	CtBP-E1A inh inconclusive, Six1-Eya2 inh -67
O=C(O)CSCC(=O)Nc1ccc(-c2nc3ccccc3s2)cc1	RORg inh inconclusive, CtBP-E1A inh inconclusive
Cc1nc(-c2ccccn2)nc(N2CCOCC2)c1Cl	none
COc1ccc(C(=O)OC(C)CN2CCOCC2)cc1 (stereo not drawn)	none (no result: CtBP-E1A inh, PKM2 act)
